Results published in PubChem BioAssay (EPA / NIEHS).
Where “and” joins values, the source holds several entries; their conditions need not be identical. Equal values may be shown once. Calls of active or inactive are those of the source. The calls were made as follows: active = hit-call score of the fitted dose curve at least 0.9, where 1 is the maximum; inactive = score below 0.9.

read-out: Plasminogen activator inhibitor-1 (PAI1), SERPINE1 (gene 5054); test: BSK_MyoF_PAI1: BioMAP Diversity Plus: MyoF Assay for Plasminogen activator inhibitor-1 (PAI1) Biomarker Activity (AID 2284256); conditions: primary human lung fibroblasts;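 as to outcome: PAI-1 protein level measured by ELISA in fibroblast cultures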
Summary of the method: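 Activity reflects increased PAI-1, determined by ELISA and compared with DMSO, in human lung fibroblasts treated for 24 h.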

**Q.** With `O=P(O)(O)CCC(F)(F)C(F)(F)C(F)(F)C(F)(F)C(F)(F)C(F)(F)F` as the compound, how does the outcome read?
**A.** inactive

**Q.** `O=S(=O)(O)C(F)(F)C(F)(F)C(F)(F)C(F)(F)C(F)(F)C(F)(F)C(F)(F)C(F)(F)C(F)(F)C(F)(F)F` was tested. Which outcome did it give?
**A.** inactive

**Q.** How did the outcome turn out when `O=C(O)CCC(F)(F)C(F)(F)C(F)(F)C(F)(F)C(F)(F)F` was run?
**A.** inactive

**Q.** `Clc1ccc(Nc2nnc(Cc3ccncc3)c3ccccc23)cc1` was tested. Which outcome did it give?
**A.** inactive

**Q.** How did the outcome turn out when `CC[N+](CC)(CC)Cc1ccccc1` was run?
**A.** inactive

**Q.** With `CC(C)(C)c1ccc(O)c(O)c1` as the compound, how does the AC50 read?
**A.** 33.3 µM (active)

**Q.** Which outcome does the source give for `O=P(O)(O)CCC(F)(F)C(F)(F)C(F)(F)C(F)(F)C(F)(F)C(F)(F)C(F)(F)C(F)(F)F` here?
**A.** inactive

**Q.** For `C=CC(=O)OCCC(F)(F)C(F)(F)C(F)(F)C(F)(F)C(F)(F)C(F)(F)C(F)(F)C(F)(F)F`, which outcome is on record?
**A.** inactive

**Q.** With `CN(CCO)S(=O)(=O)C(F)(F)C(F)(F)C(F)(F)C(F)(F)C(F)(F)C(F)(F)C(F)(F)C(F)(F)F` as the compound, how does the outcome read?
**A.** inactive

**Q.** Which outcome does the source give for `OCC(F)(F)C(F)(F)C(F)(F)C(F)(F)C(F)(F)C(F)(F)C(F)(F)C(F)(F)C(F)(F)C(F)(F)C(F)(F)F` here?
**A.** inactive

**Q.** How did the outcome turn out when `CN(Cc1cnc2nc(N)nc(N)c2n1)c1ccc(C(=O)N[C@@H](CCC(=O)O)C(=O)O)cc1` was run?
**A.** inactive

**Q.** `Oc1cc2ccccc2cc1O` was tested. Which outcome did it give?
**A.** inactive

**Q.** For `O=C(CC(=O)C(F)(F)C(F)(F)C(F)(F)F)c1cccs1`, which outcome is on record?
**A.** inactive

**Q.** Which outcome does the source give for `CC1=NN(c2ccccc2)C(=O)C1` here?
**A.** inactive

**Q.** With `CCCCC(CC)C(=O)OCCOCCOCCOCCOC(=O)C(CC)CCCC` (stereo not drawn) as the compound, how does the outcome read?
**A.** inactive

**Q.** Which outcome does the source give for `O=C(O)CCC(F)(F)C(F)(F)C(F)(F)C(F)(F)C(F)(F)C(F)(F)F` here?
**A.** inactive

**Q.** For `O=C(O)C(F)(F)OC(F)(F)C(F)(F)OC(F)(F)C(F)(F)OC(F)(F)C(F)(F)C(F)(F)C(F)(F)F`, which AC50 is on record?
**A.** 14.6 µM (active) and 13.3 µM (active)

**Q.** Which outcome does the source give for `Cc1ccc(C(=O)c2ccccc2)cc1` here?
**A.** inactive
